TrxR1 substrate – rat thioredoxin reductase 1 substrate activity; O89049; purified TrxR1 substrate turnover, NADPH consumption readout; Potency, µM (titrated, usually from 114 µM); actives 0.01% (n = 390,000); further: nearly all actives have a fitted effect of over 50% in size
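Rat TrxR1, dispensed at 90 nM, was prereduced with 400 uM NADPH (final) for 5 min at ~22 deg C, then incubated with compound 15 min before 400 uM selenite. A first-read NADPH fluorescence drop versus no-compound background flagged substrates.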
VDR inh – vitamin D3 receptor (human) inhibition. P11473. VDR-SRC2-3 peptide fluorescence polarization, 2 h. Potency, µM, hits mostly inhibitors. actives 0.93% (n = 400,000). AID 504847
Target sequence (P11473 whole entry, looked up): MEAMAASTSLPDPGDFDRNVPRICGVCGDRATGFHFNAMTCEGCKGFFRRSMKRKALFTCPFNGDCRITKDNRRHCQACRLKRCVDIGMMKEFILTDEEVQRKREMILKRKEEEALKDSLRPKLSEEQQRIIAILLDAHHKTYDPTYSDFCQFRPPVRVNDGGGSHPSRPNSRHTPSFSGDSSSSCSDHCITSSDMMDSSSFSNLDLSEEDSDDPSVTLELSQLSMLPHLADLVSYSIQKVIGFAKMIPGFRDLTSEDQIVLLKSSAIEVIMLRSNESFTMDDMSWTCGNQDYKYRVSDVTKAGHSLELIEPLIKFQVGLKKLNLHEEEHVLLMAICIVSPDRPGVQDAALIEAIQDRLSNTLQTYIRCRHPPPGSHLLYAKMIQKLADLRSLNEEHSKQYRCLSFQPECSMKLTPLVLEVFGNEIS
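FP read-out; VDR + SRC2-3 coactivator peptide; 23 nl compound by pintool; 2 h RT incubation; reagents held at 4 deg C, protected from light.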
rTrxR1 inhibitor – rat TrxR1 inhibition; O89049; recombinant rTrxR1, NADPH fluorescence consumption, selenite substrate; Potency, µM (highest dose often 114 µM), actives largely listed as inhibitors; actives 1% (n = 390,000); AID 588453; further: nearly all actives have a fitted effect of over 65% in size
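Rat TrxR1 (90 nM in the dispensed reagent) was pre-reduced with 400 uM NADPH for 5 min at room temperature, then incubated with compound for 15 min. After 400 uM selenite was added, NADPH fluorescence (Ex 340/Em 450 nm) was followed for 8 min.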
IDH1 R132H inh – inhibitors of human mutant IDH1 R132H. O75874. IDH1-R132H enzyme, NADPH consumption, diaphorase/resazurin fluorescence. Potency, µM (highest dose often 76.6 µM), actives largely listed as inhibitors. actives 0.093% (n = 390,000). AID 602179; further: nearly all actives have a fitted effect of over 65% in size
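IDH1-R132H (0.5 ug/mL) preincubated 30 min with compound, then NADPH (0.016 mM) and alpha-KG (2 mM) added; 80 min at RT, pH 7.5. Remaining NADPH coupled via diaphorase/resazurin to fluorescence (540/590 nm); concentration-response curves normalized to no-enzyme control.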
PLK1 PBD block – PLK1 (human) polo-box domain binding inhibition | actives 2.8% (n = 360,000) | AID 720504 | Potency, µM, actives largely listed as inhibitors | Plk1 PBD binding of FITC phosphopeptide, fluorescence polarization | P53350; further: series mostly up to about 57 µM; nearly all actives have a fitted effect of over 65% in size
Sfp PPTase inh – Sfp phosphopantetheinyl transferase inhibition; Q9F4F7; Biochemical Sfp PPTase activity, qHTS; Potency, µM, hits mostly inhibitors; actives 3.5% (n = 310,000); AID 1490;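 further: the enzyme is Sfp with the accession as filed and its product quenches rhodamine fluorescence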
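Sfp 15 nM + cpd, 15 min RT; start w/ rhodamine-CoA 5 uM, BHQ-2-YbbR 12.5 uM (final); 50 mM Hepes pH 7.6, 10 mM MgCl2, 0.01% NP-40, 0.01% BSA; read 525/598 nm at 0 and 30 min.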
Each line names hits and unclear results; the compound was inactive in the other large screens. Compounds with a hit are over-represented: about 5.2% of the library has one in this group of screens. The call rests on the fitted dose curve; in most records, active means well fitted curve in the direction sought with a large enough effect; inconclusive means small, poorly fitted or top-dose-only effect, or another doubt; inactive means no such curve, though single readings can be large; an effect the other way counts as inactive or inconclusive.

O=S(=O)(N=C1C=CC(=NS(=O)(=O)c2ccccc2)c2ccccc21)c1ccccc1	PLK1 PBD block inconclusive (no result: TrxR1 substrate, VDR inh, rTrxR1 inhibitor, Sfp PPTase inh)
Cc1ccc(-n2cc(-c3ccccc3)c3c(N4CCCCC4)ncnc32)cc1	none (no result: PLK1 PBD block, Sfp PPTase inh)
Cc1ccc(/C=c2\s/c(=C(/C#N)C(=O)N3CCCC3)n(Cc3ccco3)c2=O)s1	rTrxR1 inhibitor 25.1µM, Sfp PPTase inh 12.6µM
Cc1cccc(C(=O)OCC(=O)N2CCCC2=O)c1O	VDR inh inconclusive (no result: Sfp PPTase inh)
COC1=C2C[C@H](C)C[C@H](OC)[C@@H](O)[C@@H](C)C=C(C)[C@H](OC(N)=O)[C@@H](OC)C=CC=C(C)C(=O)NC(=CC1=O)C2=O	VDR inh inconclusive, rTrxR1 inhibitor 50µM (no result: IDH1 R132H inh, PLK1 PBD block, Sfp PPTase inh)
FC(F)(F)C(F)(F)C(F)(F)C(F)(F)C(F)(F)C(F)(F)F	none (no result: TrxR1 substrate, rTrxR1 inhibitor, IDH1 R132H inh, PLK1 PBD block)
CCN1CCN(Cc2ccc(NC(=O)c3ccc(C)c(NC(=O)c4nccn4C)c3)cc2C(F)(F)F)CC1	none
Cc1cc(N2CCN(C)CC2)nc2ccc(NC(=S)N3CCN(c4ccc(Cl)cc4)CC3)cc12	Sfp PPTase inh 45µM
O=S(=O)(N1CCOCC1)N1CCOCC1	none
O=C(NP(=O)(N1CCOCC1)N1CCOCC1)C1=C(N2CCOCC2)/C(=C\c2ccccc2)CC1	VDR inh inconclusive, rTrxR1 inhibitor 14µM, PLK1 PBD block inconclusive
COc1cccc(NC(=O)c2oc3ccccc3c2NC(=O)COc2ccccc2C)c1	none (no result: PLK1 PBD block, Sfp PPTase inh)
CCOC(=O)N1CCN(C(=O)c2ccc3c(c2)N(CC)CCS3)CC1	Sfp PPTase inh 50µM
COC(=O)C1=C(C(=O)OC)[C@@H]2N(Cc3ccccc3)c3ccccc3[C@@]23C[C@@H](C(=O)OC)N(C(=O)NCc2ccccc2)C3=C1	none (no result: TrxR1 substrate, rTrxR1 inhibitor, IDH1 R132H inh, PLK1 PBD block)
CCOc1cccc(C2C(C(=O)c3ccc(C)o3)=C(O)C(=O)N2c2nccs2)c1 (stereo not drawn)	Sfp PPTase inh 56µM
Cc1cccc(NC(=O)C2CCN(S(=O)(=O)c3ccc4c(c3)NC(=O)CO4)CC2)c1	none
CC(=O)Nc1ccc(N/C=C/C(=O)C(C)(C)C)cc1	none
COCCNC(=O)C(c1ccco1)N(C(=O)Cn1nnc2ccccc21)c1cc(C)ccc1C (stereo not drawn)	VDR inh inconclusive, PLK1 PBD block 3.36µM
Oc1ccc(-c2n[nH]c(=S)n2-c2ccc3c(c2)OCCO3)c(O)c1	rTrxR1 inhibitor inconclusive, Sfp PPTase inh inconclusive
O=C(CC1C[C@H](C(=O)N2CCOCC2)[C@@]2(CCC3CCCC3)c3[nH]c4ccccc4c3CCN2C1=O)NCC12CC3CC(CC(C3)C1)C2 (stereo partly drawn)	none (no result: Sfp PPTase inh)
C/C=C\C(=O)Nc1cccc(C2=NOC3(C2)C[C@@H](C(N)=O)N(C(=O)CC(c2ccccc2)c2ccccc2)C3)c1 (stereo partly drawn)	none
O=C(O)Cn1cc(C(=S)N2CCCCC2)c2ccccc21	PLK1 PBD block 15µM, Sfp PPTase inh 22.4µM
CCSc1ncc(Cl)c(C(=O)Nc2ccc(S(=O)(=O)Nc3ncccn3)cc2)n1	none
COc1cc(C(=O)NCC(=O)N/N=C/c2ccccn2)cc(OC)c1OC	Sfp PPTase inh 45µM
COc1ccc(CNc2ccccc2SC)cc1OC	Sfp PPTase inh 56.2µM
COc1ccc(OC)c(NC(=O)c2c(NCc3cccs3)sc3c2CCCC3)c1	rTrxR1 inhibitor 44.7µM (no result: PLK1 PBD block, Sfp PPTase inh)
Cc1cc(O)c(/C=N/Nc2ccccc2)c(=O)o1	Sfp PPTase inh 17.8µM
S=c1[nH]nc(-c2ccc(Br)cc2)n1-c1ccc2c(c1)OCCO2	PLK1 PBD block inconclusive, Sfp PPTase inh 39.8µM
CC(C)C(NC(=O)c1c(F)cccc1F)C(=O)NC1CC(C)(C)NC(C)(C)C1 (stereo not drawn)	none
CCC(C(=O)NCCCc1ccccc1)n1nc(C)c2c(C)n(-c3ccccc3)nc2c1=O (stereo not drawn)	none
CC(=O)NCCc1nc2ccccc2n1CCCCOc1ccccc1	none
Cc1cc(=O)[nH]c(NN)n1	PLK1 PBD block inconclusive, Sfp PPTase inh 45µM
CCc1cccc(-n2nnc(-c3nc(-c4cccs4)no3)c2N)c1	none (no result: PLK1 PBD block, Sfp PPTase inh)
Cc1c(OCC(=O)NC(Cc2ccc(Cl)cc2)C(=O)O)ccc2c(-c3ccccc3)cc(=O)oc12 (stereo not drawn)	PLK1 PBD block 67µM
c1ccc(CN2CCN(C(c3ccccc3)c3ccccc3)CC2)cc1	none
c1ccc2nc3c(cc2c1)CCCCC3	VDR inh inconclusive, PLK1 PBD block 3.4µM, Sfp PPTase inh inconclusive
CC(C)CN(CCCNC(=O)CC1Oc2ccccc2NC1=O)CC(C)C (stereo not drawn)	none
COc1ccc(C(=O)N2CCC(C(=O)Nc3ccc(OC)c(OC)c3)CC2)cc1	Sfp PPTase inh 89.1µM
COc1ccc(-c2oc3c(c2C#CC(C)(C)O)C(OC)CCC3)cc1 (stereo not drawn)	none (no result: TrxR1 substrate, VDR inh, rTrxR1 inhibitor, IDH1 R132H inh, Sfp PPTase inh)
CC(=O)N1c2c(cc(Br)cc2S(=O)(=O)N2CCN(C(=O)c3ccco3)CC2)CC1C (stereo not drawn)	VDR inh inconclusive, PLK1 PBD block 4.7µM
